Bioassay records from PubChem.
HT1080-NT tox – kills 2HG-producing HT-1080-NT fibrosarcoma cells; Potency, µM (doses to about 46.1 µM), for inactives: at the highest dose activity, negative = less viability, hits mostly cytotoxic; actives 1.6% (n = 360,000); AID 686970; HT-1080-NT fibrosarcoma viability, CellTiter-Glo ATP luminescence, 48 h;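 further: NT is the 2HG producing partner of a matched IDH1 knockdown line; 0% = DMSO-treated cells and -100% = media-only wells without cells; nearly all actives have a fitted effect of over 55% in size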
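A 48-hour cytotoxicity screen used HT-1080-NT cells plated 2 hours before compound delivery. ATP-based CellTiter-Glo luminescence measured viability, normalized to DMSO and no-cell controls.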
TGFb inhibitor – blocks TGF-b signaling | HepG2 CAGA-GFP TGF-b/SMAD3 reporter, GFP fluorescence, 18 h; TGF-beta stimulated, 500 pg/mL final | Potency, µM (highest dose often 46.1 µM), without a hit: top-dose activity, negative = inhibition, most hits filed as inhibitors | actives 1.2% (n = 410,000); further: on the % scale 0 is the no-effect control and ±100 the full control effect; nearly all actives have a fitted effect of over 65% in size
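TGF-beta reporter screen: HEPG2 CAGA-GFP, 1% FBS, 500 pg/mL TGF-beta final, 18 h; per-cell GFP summed per well; curves fitted and categorized by class.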
DT40 TDP1 CPT – growth inhibition of DT40 Tdp1-/-;hTDP1 cells with camptothecin (screen for TDP1 inhibitors); chicken DT40 Tdp1-/-;hTDP1 cells + 20 nM CPT, ATP luminescence, 48 h; Potency, µM (doses to about 46.2 µM), for inactives: top-dose activity change, negative = growth inhibition, usual class: inhibitors; actives 12% (n = 420,000); AID 686979; further: on the % scale 0 is the no-effect control and ±100 the full control effect; nearly all actives have a fitted effect of over 55% in size
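Chicken DT40 Tdp1-/- cells complemented with human TDP1, 400 cells/well, exposed to compounds plus 20 nM camptothecin for at least 48 h at 37 C; viability read as ATP content by CellTiter-Glo luminescence.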
HepG2 viability – counter-screen for TGF-b inhibitors: cytotoxicity in HepG2 cells | HepG2 CAGA-GFP viability, ATP luminescence, 18 h | actives 0.76% (n = 410,000) | Potency, µM (titrated, usually from 46.1 µM), inactives show at the top dose activity change, negative = cytotoxicity, usual class: cytotoxic
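CellTiter-Glo luminescence gave cytotoxicity after 18 hours at 37 degrees C. The cells were HepG2 CAGA-GFP in 1% FBS DMEM, stimulated with 500 pg/mL TGF-beta after compound addition. %Activity was normalised to no-cell wells (complete cell-killing) and DMSO (no toxicity), and curves were fitted and classified.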
HT1080 IDH1KD tx – HT-1080 IDH1 knockdown cell toxicity (counter line). HT-1080 IDH1 knockdown viability, ATP luminescence, 48 h. actives 2% (n = 360,000). Potency, µM (highest dose often 46.1 µM), without a hit: at the highest dose activity, negative = toxicity, most hits filed as cytotoxic;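 further: 0% = DMSO wells and -100% = cell-free medium wells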
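IDH1KD HT-1080 cells, 750/well, RPMI + 5% FBS; compound pinned after 2 h settling; 48 h, 37 °C; CellTiter-Glo luminescence; % activity normalised to DMSO and no-cell wells; curves fitted, classed by r2 and efficacy.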
TDP1 cell noCPT – qHTS for Inhibitors of human tyrosyl-DNA phosphodiesterase 1 (TDP1): qHTS in cells in absence of CPT. DT40 Tdp1-/- hTDP1 cells, no CPT, ATP luminescence, 48 h. Potency, µM (titrated, usually from 46.2 µM), for inactives: at the highest dose activity change, negative = growth inhibition, usual class: inhibitors. actives 15% (n = 420,000); further: on the % scale 0 is the no-effect control and ±100 the full control effect; nearly all actives have a fitted effect of over 55% in size
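Cells were dispensed at 400 per well, compounds added by pin tool, plates incubated ≥48 hr at 37 °C, then CellTiter-Glo added for 30 min at room temperature before luminescence reading. Line: DT40 Tdp1-/- complemented with hTDP1; camptothecin omitted.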
Starred values were filed as active, the others as inactive; ? = inconclusive; nt = not tested or not shown; [ ] = remark or other dose. In the library only some 17% were active in any assay of this set; here they are far more common. The call rests on the fitted dose curve; in most records, active means well fitted curve in the direction sought with a large enough effect; inconclusive means small, poorly fitted or top-dose-only effect, or another doubt; inactive means no such curve, though single readings can be large; an effect the other way counts as inactive or inconclusive. Potency means the concentration at half of the fitted maximal effect.

SMILES	HT1080-NT tox	TGFb inhibitor	DT40 TDP1 CPT	HepG2 viability	HT1080 IDH1KD tx	TDP1 cell noCPT
Cc1cccc(N2CCN(C(=O)c3ccc4nc(-c5ccco5)c(-c5ccco5)nc4c3)CC2C)c1 (stereo unspecified)	1%	?	18µM*	-31%	-20%	18µM*
CCCn1cc(S(=O)(=O)c2cc(C)ccc2C)c(=O)c2cc(F)c(N3CCCCCC3)cc21	nt	-1%	?	-1%	nt	-84%
COc1ccc(OC)c(C2C3=C(CCCC3=O)Nc3nnnn32)c1 (stereo unspecified)	5%	-9%	-10%	-4%	7%	-15%
COc1ccc(COC(=O)c2cccc(S(=O)(=O)N3CCN(C(C)=O)CC3)c2)cc1F	-27%	-7%	?	1%	-9%	?
Cn1cc(C(=O)NCc2ccc(Cl)cc2)c(=O)c2cc(S(=O)(=O)N3CCCCCC3)ccc21	nt	-2%	?	3%	nt	16µM*
O=C(Nc1c2c(nn1-c1ccccc1)CS(=O)(=O)C2)C1CC1	3%	1%	-2%	-49%	6%	-6%
CCCCC/C=C/C=C1/C(=O)C=C[C@@H]1C/C=C\CCCC(=O)O	nt	nt	1%[4.12 µM]	nt	nt	-30%[4.12 µM]
CCCOC(=O)c1ccc(-c2c(C)noc2-c2ccc(OC)cc2O)o1	-35%	16µM*	-29%	13µM*	?	?
O=C(C[n+]1cccc(Br)c1)c1cccc([N+](=O)[O-])c1	nt	38%	-1%	7%	nt	-20%
Cc1c(C(=O)NCc2ccc3c(c2)OCCO3)sc(=O)n1Cc1ccc(C(=O)N(C)C)cc1	2%	-8%	?	-1%	-2%	?
CCOC(=O)c1cc(-c2ccccc2)n(CCC(=O)N2CCN(c3ccccn3)CC2)c1C	-5%	-15%	15µM*	0%	-10%	21µM*
Cc1ccc2ccccc2c1NC(=O)c1ccco1	1%	-3%	?	-18%	13%	2%
N#Cc1cccc(NC(=O)N2CC[C@@]3(CCCN(C(=O)c4cnccn4)C3)C2)c1	nt	nt	?	nt	nt	-8%
COc1cc(NC(=O)Cc2nn(C)c(=O)c3ccccc23)cc(OC)c1OC	-12%	7%	?	-20%	8%	?
CC1CN(C(=O)N2c3ccccc3Sc3ccccc32)C(C)CC1=O (stereo unspecified)	-26%	-5%	?	-32%	?	?
COCCNC(=O)c1cc2c(c(-c3cccc(C#Cc4ccc(OC)c(OC)c4)c3)n1)[C@@H](CCO)N(S(=O)C(C)(C)C)C2 (stereo partly specified)	?	-1%	?	-6%	?	?
CN1N=C(C(C)(C)C)CC1=O	?	?	24%	-156%	18µM*	0%
Cc1oc(-c2cccc(Cl)c2)nc1CN1CCC(C(=O)NCCCN2CC(C)CC(C)C2)CC1 (stereo unspecified)	4%	13%	?	-3%	-1%	21µM*
CCCn1c(N)c(C(=O)CN(C)CC(=O)Nc2cc(C)ccc2C)c(=O)[nH]c1=O	1%	10%	13µM*	-8%	0%	13µM*
CCOC(=O)C1=C(CNCc2ccc(Cl)cc2)NC(=O)NC1c1ccccc1 (stereo unspecified)	nt	?	-7%	-37%	nt	?
CCCCn1c(N)c(N(CCC(C)C)C(=O)C2CCCN(C(=O)c3ccc(Cl)cc3)C2)c(=O)[nH]c1=O (stereo unspecified)	0%	-17%	6%	2%	1%	0%
CC(C)C(=O)N1CCN(c2ccccc2NC(=S)NC(=O)c2cccs2)CC1	-7%	-6%	?	-31%	0%	?
Cc1cc(C)c2nc(N3CCCN(C(=O)c4cnccn4)CC3)c(C#N)cc2c1	-12%	-5%	23µM*	-34%	-25%	16µM*
COc1cc(/C=C/C=C2/CC/C(=C/C=C/c3ccc(O)c(OC)c3)C2=O)ccc1O	-11%	?	2.3µM*	-61%	-10%	2.6µM*
COCCN1C(=O)Cc2c1nc(N)c1c(N)nc(N3CCN(c4ccc(F)cc4)CC3)c(C#N)c21	0%	17%	8.2µM*	6%	-4%	2.1µM*
SMILES	HT1080-NT tox	TGFb inhibitor	DT40 TDP1 CPT	HepG2 viability	HT1080 IDH1KD tx	TDP1 cell noCPT
COc1ccc(NS(=O)(=O)N2CCCCC2)cc1	2%	9%	-19%	3%	8%	-4%
COc1ccc(C=C2C=C(C(C)(C)C)C(=O)C(C(C)(C)C)=C2)cc1OC	12µM*	?	?	-49%	18µM*	7.3µM*
CC(=O)Nc1ccc2cnn(C(C)=O)c2c1	0%	6%	-12%	-25%	3%	-28%
Cc1ccc(S(=O)(=O)NC(=O)Nc2cc(C)no2)cc1	1%	12%	-4%	6%	0%	-11%
CSc1ncnc2c1ncn2CCCNCC(c1ccccc1)c1ccccc1	-7%	-5%	?	-30%	-10%	26µM*
COc1cc2cc(C(c3nnnn3C3CCCCC3)N(C)C3CCCCC3)c(=O)[nH]c2cc1OC (stereo unspecified)	?	?	23µM*	-16%	?	?
O=C(C[C@H]1C/C=C\C[C@H](NC(=O)OCC2c3ccccc3-c3ccccc32)C(=O)OC[C@@H]2CCCN2C1=O)NCCO	-1%	9%	4.1µM*	-1%	-5%	5.8µM*
CC(C)n1c(SCC(=O)Nc2ccc3c(c2)OCO3)nc2c1c(=O)n(C)c(=O)n2C	4%	6%	?	-1%	-15%	?
Cc1cc(=O)n2nc(N3CCC(C(=O)Nc4ccc(Br)cc4F)CC3)sc2n1	nt	-28%	?	-9%	nt	3%
OCC1OC(Nc2ccccc2C=NO)C(O)C1O (stereo unspecified)	-4%	8%	4%	-8%	-6%	-7%
COc1ccc(NC(=O)c2ccc(C(=O)c3ccccc3)o2)cc1	-6%	-4%	?	-24%	-8%	2.1µM*
c1coc(CSc2ncnc3c2oc2ccccc23)c1	-8%	40%	11%	32%	-12%	8.2µM*
